Experimental data taken from PubChem BioAssay (NCI).
About 83,000 compounds went through this panel and 20% of them were active in at least one assay; those are over-represented in the sample as a whole.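 Values shown are percent growth following 48 h exposure of cells in 96-well plates to a single concentration of compound; below 10 was considered active.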 Unmarked numbers belong to inactive results. Activity calls are given as the source filed them.

Columns and labels:
Experiment in all cases: NCI-60 one-dose screen, 48 h (100 = growth as untreated, 0 = no growth, -100 = all killed)
Settings in all cases: 10 µM unless noted
[1] = tested on: SK-MEL-2 melanoma
[2] = tested on: SN12C renal
[3] = tested on: UO-31 renal
[4] = tested on: TK-10 renal
[5] = tested on: ACHN renal
[6] = tested on: CAKI-1 renal
[7] = tested on: A498 renal
[8] = tested on: CCRF-CEM leukemia
[9] = tested on: MOLT-4 leukemia
[10] = tested on: EKVX NSCLC

Structure (SMILES)	growth [1]	growth [2]	growth [3]	growth [4]	growth [5]	growth [6]	growth [7]	growth [8]	growth [9]	growth [10]
CCCCCCCCCCCCCC(=S)NCCCC[C@H](NC(=O)OCc1ccccc1)C(=O)Nc1ccccc1	40.5%	27.3%	28.6%	44.2%	24.6%	34.5%	55.4%	27.3%	21.6%	–
CCc1ccc(Nc2cc(C)c3ccc(O)cc3n2)cc1	85%	77%	44.1%	74.1%	73.8%	53%	93.7%	68.9%	62.9%	–
N#CC1=C(N)Oc2nc[nH]c(=O)c2C1c1cccs1 (stereo not drawn)	113%	105%	97.1%	105%	101%	94.9%	107%	95%	94.3%	–
COc1cccc(NC(=O)c2c(-c3ccccc3)c(-c3ccccc3)n[nH]c2=O)c1	134%	96.7%	86.7%	120%	94%	86.9%	96.9%	–	67.8%	–
O=C1C(Cl)=C(N/N=c2/[nH][nH]/c(=N/NC3=C(Cl)C(=O)c4ccccc4C3=O)c3ccccc23)C(=O)c2ccccc21	96.4%	56.4%	54.7%	130%	61.9%	104%	57%	16.5%	11.4%	–
CCOP(=O)(O)OP(=O)(O)OCC	128%	105%	91.9%	103%	97.6%	94.3%	110%	–	87.1%	–
CC1CCN(Cc2ccc(NC(=O)c3cc4ccc5cccnc5c4[nH]3)cc2)CC1	12%	33%	36.7%	51.1%	53.9%	4.42% (active)	-8.68% (active)	3.08% (active)	11.8%	–
CC(CN1CCN(CCOCCO)CC1)CN1c2ccccc2Sc2ccc(Cl)cc21 (stereo not drawn)	80.7%	69.9%	50.1%	74.4%	69.4%	69.4%	43.9%	63.2%	28.5%	–
Cc1cc(C)cc(Nc2cc(C)nc3nc(C(F)(F)F)nn23)c1	22.6%	31.9%	2.04% (active)	46.1%	28.6%	12.4%	67%	16.9%	18.4%	–
COc1ccc(-c2nc3ccc(Cc4ccc5nc(-c6ccc(OC)cc6)[nH]c5c4)cc3[nH]2)cc1	41.2%	42.4%	89.3%	75.1%	85.4%	56.3%	102%	13.4%	43.7%	–
CC(=O)c1c(O)c(C)c(O)c2c1OC1=CC(=O)/C(=C(/C)N)C(=O)C12C (stereo not drawn)	94.8%	92.8%	77.8%	99.4%	88.4%	87.1%	74.1%	93.1%	73.3%	–
Oc1ccc(Cl)cc1-c1cc(-c2ccccc2Cl)[nH]n1	77.5%	69.5%	38.6%	86.8%	59%	75.9%	96.1%	–	28.5%	–
O=C(NCC(c1ccsc1)N1CCCCCC1)c1ccc(C(F)(F)F)cc1 (stereo not drawn)	94.3%	96.8%	88.1%	94.5%	103%	85%	89.4%	96.2%	78.2%	–
CC(=O)c1ccc(-n2c(-c3cc(-c4ccsc4)n[nH]3)n[nH]c2=S)cc1	86.9%	98.3%	89.5%	98%	88.4%	92.7%	111%	–	87.6%	–
O=c1c2sc3ccccc3c2nnn1-c1ccc(F)c(Cl)c1	75.4%	70.2%	18.1%	29%	4.64% (active)	35.6%	56.6%	48.6%	34.3%	–
N=C(N)c1ccc(-c2ccc(-c3cc(Cl)cc(Cl)c3)o2)nc1	-71.8% (active)	-79.9% (active)	-76.6% (active)	-88.5% (active)	-90.6% (active)	–	61.8%	-37.9% (active)	-55.1% (active)	–
CCOc1cccc(/C=N/NC(=O)c2ccc(Nc3ccnc(C(F)(F)F)c3)cc2)c1O	–	40.7%	-11% (active)	28.4%	3.84% (active)	13.8%	-2.13% (active)	-30.8% (active)	–	15.2%
Cc1cc(NC(=O)C2c3ccccc3C(=O)N(CC(C)C)C2c2cccs2)no1 (stereo not drawn)	50.7%	-30.9% (active)	-89.7% (active)	-5.69% (active)	–	-40.1% (active)	113%	-13% (active)	16.7%	–
O=C(C(Br)C(Br)c1ccccc1)C(Br)C(Br)c1ccccc1 (stereo not drawn)	-28.7% (active)	-30.5% (active)	-96.6% (active)	-87.9% (active)	-96% (active)	–	84.6%	-43.8% (active)	–	–
O=C(Nc1ccccc1)C(CCCCN1C(=O)c2ccccc2C1=O)N1C(=O)c2ccccc2C1=O (stereo not drawn)	–	102%	84.3%	105%	103%	105%	99.1%	100%	96.5%	105%
COc1ccc(C2C3=C(COC3=O)N(CCO)c3cc(OC)c(OC)cc32)cc1 (stereo not drawn)	–	102%	90.8%	93.4%	99.8%	108%	103%	95.8%	88.2%	86.2%
Cc1cc(C)c([O-])c(CN(C)CCN(C)Cc2cc(C)cc(C)c2[O-])c1.O=C([O-])c1cccc(C(=O)[O-])n1.[Ti+4]	–	27.4%	-9.59% (active)	-20.6% (active)	19.4%	24.6%	-86.2% (active)	-2.1% (active)	-5% (active)	27.1%
COc1cc2c(cc1OC)C(=O)OC2	–	99.8%	101%	123%	103%	55.6%	109%	124%	104%	108%
CC(=O)Nc1ccc(Cl)cc1Cl	–	101%	76.2%	112%	106%	73.4%	116%	145%	71.3%	89.9%
C=C1NC(=O)C(C(C)CC)NC(=O)C2CSCC(NC(=O)CCC(=O)O)C(=O)NC(Cc3ccccc3)C(=O)NC(C)C(=O)NC(CC(C)CC)C(=O)NC(C(=O)NC(Cc3ccccc3)C(=O)N3CCCC3C(=O)N2)C(C)OC(=O)C(CO)NC(=O)C(C(O)COC)N(C)C(=O)C(C(C)C)NC(=O)C(CC(C)CC)NC1=O (stereo not drawn)	–	31.4% [6 µM]	57.4% [6 µM]	60.2% [6 µM]	37.4% [6 µM]	33.1% [6 µM]	-11.8% [6 µM] (active)	18.6% [6 µM]	–	30.4% [6 µM]
Cc1cccc(C(=O)O)n1	–	102%	72.3%	109%	102%	69.8%	116%	146%	94.2%	93.9%
CCCCN(CCCC)CCC(=O)c1ccc(OC)c2ccccc12	–	94.9%	57.9%	97.8%	92.3%	52.1%	107%	35.7%	28.6%	92.8%
COS(=O)(=O)CCN(CCOS(C)(=O)=O)S(C)(=O)=O	78.9%	98.1%	86.7%	96.7%	92.9%	96.8%	115%	–	90.5%	–
CC1(C)C(N(O)C(=O)Nc2ccc(Cl)cc2)N(c2ccc(Cl)cc2)C(=O)N1CC(=O)N/N=C/C=C/c1ccc([N+](=O)[O-])o1 (stereo not drawn)	–	-21.4% (active)	12.8%	4.58% (active)	9.18% (active)	68%	–	–	-21.5% (active)	29.8%
